High-throughput results as filed in PubChem.
The entries come from a sample that favours hits as a whole.
ER stress surv: ER stress cell death inhibition. CSM14.1 thapsigargin ER stress survival, ATP luminescence. relative survival (cellular ATP), % at 15 µg/mL (by protocol). actives 0.33% (n = 48,000). AID 1010;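 active means survival measured by cellular ATP above 50% at 15 µg/ml in the first screen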;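 further: cell death triggered by about 15 µM thapsigargin; ATP read 24 h after thapsigargin was added; plate controls were thapsigargin with DMSO for no effect and DMSO without thapsigargin for full effect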
* hit, by the source's call.

Screening O=[N+]([O-])c1cccc(/C=N\N2CCN(C(c3ccccc3)c3ccccc3)CC2)c1 returned ER stress surv 52*.
For CCCC(=O)NC(c1ccc(OC)c(OC)c1)c1c(OC(=O)COc2ccccc2)ccc2ccccc12 (configuration not stated) the results were ER stress surv 7.
CCOc1ccc(CN2CCN(C(=O)c3ccc([N+](=O)[O-])cc3)CC2)cc1 was read as ER stress surv -2.
`CC1(C)CC(=O)C2=C(C1)Nc1ccccc1NC2c1cccc(F)c1` (configuration not stated) gave ER stress surv 0.
`COc1ccc(-c2nnc(NC(=O)c3ccccc3OC)s2)cc1` gave ER stress surv 0.
O=C(NCc1ccncc1)C(=O)NCc1ccccn1 was read as ER stress surv 8.
`COc1ccc2ccccc2c1-c1nnc2ccc3ccccc3n12` gave ER stress surv 7.
`CCCOC(=O)C1=C(C)NC2=C(C(=O)CC(c3ccc(OC)cc3)C2)C1c1ccc(OCc2ccccc2)c(OC)c1` (configuration not stated) gave ER stress surv 6.
Screening COc1ccc(C2CC(=O)C3=C(C2)Nc2ccccc2NC3c2ccc(Cl)c([N+](=O)[O-])c2)cc1 (configuration not stated) returned ER stress surv 104*.
Screening COc1ccc(C2CC(=O)C3=C(C2)Nc2ccccc2NC3c2ccc(Br)s2)cc1 (configuration not stated) returned ER stress surv 85*.
`CCc1ccc(-n2c(C)cc(/C=N/NC(=O)c3ccncc3)c2C)cc1` gave ER stress surv 31.
N/C(=N\OC(=O)c1ccc([N+](=O)[O-])cc1)c1ccccc1Cl was read as ER stress surv 1.
Screening CC1CN(C(=O)Cc2ccccc2[N+](=O)[O-])CC(C)O1 (configuration not stated) returned ER stress surv 4.
Screening O=C1CCCC2=C1C(c1ccc(Br)cc1)Nc1ccc(C(=O)c3ccccc3)cc1N2 (configuration not stated) returned ER stress surv 66*.
Screening C=CCN1C(=O)/C(=C\c2ccccc2I)C(=O)NC1=S returned ER stress surv 13.
For CC(=O)NC(c1ccc2c(c1)OCO2)c1ccc2cccnc2c1O (configuration not stated) the results were ER stress surv 77*.
Screening COc1ccc(C(=O)N2CCN(Cc3cccc(C)c3)CC2)cc1OC returned ER stress surv 2.
For COc1ccccc1C1Nc2ccc(C(=O)c3ccccc3)cc2NC2=C1C(=O)CCC2 (configuration not stated) the results were ER stress surv 10.
COc1ccc(CN2CCN(C(=O)c3ccc(-c4ccccc4)cc3)CC2)cc1OC was read as ER stress surv -6.
COc1cc(OC)cc(C(=O)N2CCN(Cc3ccccn3)CC2)c1 was read as ER stress surv 0.
`Cc1ccc(/C=C2/C=C(c3ccc(Br)cc3)OC2=O)o1` gave ER stress surv -9.
COc1ccc(C2CC(=O)C3=C(C2)Nc2ccccc2NC3c2ccc(OCc3ccccc3)c(OC)c2)cc1 (configuration not stated) was read as ER stress surv 0.
`CC1=C(C(=O)OCC2CCCO2)C(c2ccc(F)cc2)C2=C(CCCC2=O)N1` (configuration not stated) gave ER stress surv 3.
For COc1ccc(C2Nc3ccccc3NC3=C2C(=O)CC(c2ccccc2)C3)cc1 (configuration not stated) the results were ER stress surv 22.
Screening COc1ccc(CNc2ccc(C)c(C)c2)c(OC)c1C returned ER stress surv -4.
`COc1ccc(/C=C/C(=O)NC(=S)Nc2c(C)cc(C)cc2[N+](=O)[O-])cc1OC` gave ER stress surv 0.
CC(=O)Nc1ccc(N2C(=O)c3cccc4c(C(=O)c5ccccc5)ccc(c34)C2=O)cc1 was read as ER stress surv 2.
For CCOc1ccccc1CN(CCc1ccc2c(c1)OCO2)Cc1ccncc1 the results were ER stress surv 103*.
`COc1ccc(C2Nc3ccc(C(=O)c4ccccc4)cc3NC3=C2C(=O)CCC3)c(OC)c1` (configuration not stated) gave ER stress surv 3.
For O=C(CC(c1ccccc1)c1ccccc1)Nc1nc2ccccc2s1 the results were ER stress surv 1.
COc1ccc(C2=CC(=O)CC(c3ccccc3)C2)cc1 (configuration not stated) was read as ER stress surv -1.
Screening CC(C)OP(=O)(OC(C)C)C(Nc1cccc([N+](=O)[O-])c1)c1cccc([N+](=O)[O-])c1 (configuration not stated) returned ER stress surv 6.
CCOCCOC(=O)c1ccc(NC(=O)c2cccc(Br)c2)cc1 was read as ER stress surv 12.
`CCOc1ccc(C(=O)Nc2ccc(Cl)c(-c3nc4ccccc4[nH]3)c2)cc1Cl` gave ER stress surv 65*.
Screening Cc1ccc(S(=O)(=O)N2CCCC2C(=O)N2CCCCC2)cc1 (configuration not stated) returned ER stress surv -3.
`C=CCN1C(=O)NC(=O)/C(=C\c2ccccc2OC)C1=O` gave ER stress surv 8.
Screening CCOc1ccc(-c2nnc(-c3ccc4c(c3)OCO4)o2)cc1 returned ER stress surv 8.
COc1ccc(CCN=Cc2c(O)n(-c3c(Cl)cccc3Cl)c3ccccc23)cc1OC was read as ER stress surv 120*.
For CSc1ccc(C2Nc3ccccc3NC3=C2C(=O)CC(C)(C)C3)cc1 (configuration not stated) the results were ER stress surv 11.
Screening COc1ccc(C2Nc3ccccc3NC3=C2C(=O)CC(c2ccccc2)C3)c(OC)c1 (configuration not stated) returned ER stress surv 7.
`CN(C)c1ccc(/C=C/C(=O)c2ccc(Br)cc2)o1` gave ER stress surv 56*.
Screening O=C(O)/C=C/C(=O)Nc1ccc(OC(F)(F)Cl)cc1 returned ER stress surv 108*.
Screening COc1cc2c(cc1NCc1ccc([N+](=O)[O-])cc1)oc1ccccc12 returned ER stress surv 8.
`N#CCC(=O)N1CCN(C(c2ccccc2)c2ccccc2)CC1` gave ER stress surv -4.
For Cc1cc(Cl)ccc1OCC(=O)Nc1ccc(I)cc1Cl the results were ER stress surv 0.
